Experimental data: PubChem BioAssay (NCATS)
Inconclusive results are not listed. Values without a mark were called inactive. Calls follow the shape of the dose curve; as a rule, active = well fitted inhibition curve with a large enough effect; inconclusive = small, poorly fitted or top-dose-only effect; inactive = flat fitted curve, though single readings scatter.

Tested on: Zika virus NS2B-NS3 protease
Test: Primary screen GU AMC qHTS for Zika virus inhibitors (AID 1347154);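 also: 0% = no-inhibitor control and -100% = no-enzyme control; nearly all actives have a fitted effect of over 70% in size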
Conditions: Zika NS2B-NS3 unlinked protease, AMC fluorogenic substrate; series mostly up to 54.1 µM; activity change, negative = inhibition: at the top concentration
Outline: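 Unlinked Zika NS2B hydrophilic domain/NS3 protease domain noncovalent complex (25 nM final) in 10 mM Tris-HCl pH 8.0, 0.01% Tween 20, with AMC peptide substrate. Fluorescence (ex 340, em 450 nm) change over 15 min, room temperature; percent inhibition fitted to 4-parameter Hill equation.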

Row | SMILES | activity change, negative = inhibition
1 | Nc1ccn(C[C@@H](CO)OCP(=O)(O)O)c(=O)n1 | 8.48% [at 25.8 µM]
2 | Cn1cnc2c(F)c(Nc3ccc(Br)cc3F)c(C(=O)NOCCO)cc21 | 24.6%
3 | CC(=O)C1=C(O)C=C2Oc3c(C(C)=O)c(O)c(C)c(O)c3C2(C)C1=O (centres undefined) | -10.7%
4 | O=C(Nc1cccc(Nc2ncc(Br)c(NCCc3cnc[nH]3)n2)c1)N1CCCC1 | 3.32%
5 | CC(C)(C)[N+]([O-])=Cc1ccc(S(=O)(=O)O)cc1S(=O)(=O)O | 1.62%
6 | CC(=O)OC[C@@H]1O[C@@H](n2ccc(=O)[nH]c2=O)[C@H](OC(C)=O)[C@H]1OC(C)=O | -2.76%
7 | C[N+]1(C)[C@@H]2C[C@@H](OC(=O)C(O)(c3cccs3)c3cccs3)C[C@H]1[C@@H]1O[C@@H]12 | 10.7%
8 | O=c1[nH]c(=O)n([C@H]2C[C@@H](O)[C@@H](CO)O2)cc1C=CBr | -0.424%
9 | CCOC(=O)C=C[C@H](C[C@@H]1CCNC1=O)NC(=O)[C@@H](CC(=O)[C@@H](NC(=O)c1cc(C)on1)C(C)C)Cc1ccc(F)cc1 | 4.98%
10 | CCCCCN=C(N)NN=Cc1c[nH]c2ccc(OC)cc12 | -1.37%
11 | C[C@]12CCC(=O)C=C1[C@@H]1CC1[C@H]1[C@H]3[C@@H]4C[C@H]4[C@@]4(CCC(=O)O4)[C@@]3(C)CC[C@H]12 (some centres undefined) | 0.549%
12 | NC(=O)c1ncn([C@@H]2O[C@H](CO)[C@@H](O)[C@@H]2O)c1O | 4.22%
13 | Cn1cc(C[C@@H](N)C(=O)O)c2ccccc21 | 3.43% [at 25.8 µM]
14 | CCC[C@H]1C[C@H](C(=O)N[C@@H]([C@@H]2O[C@@H](SC)[C@@H](O)[C@@H](O)[C@@H]2O)[C@H](C)Cl)N(C)C1 | 11.4%
15 | CC(C)OC(=O)[C@H](C)N[P@](=O)(OC[C@H]1O[C@@H](n2ccc(=O)[nH]c2=O)[C@](C)(F)[C@H]1O)Oc1ccccc1 | 10.5%
16 | CCCNC(=O)[C@H]1O[C@H]1C(=O)N[C@H](C(=O)N1CCC[C@@H]1C(=O)OC)C(C)CC (some centres undefined) | 8.63%
17 | C[C@H]1O[C@H](O[C@H]2[C@H](O)[C@@H](O)[C@@H](O[C@H]3[C@H](O)[C@@H](O)C(O)O[C@H]3CO)O[C@H]2CO)[C@H](O)[C@@H](O)[C@H]1N[C@H]1C=C(CO)[C@@H](O)[C@H](O)[C@@H]1O (some centres undefined) | 0.311%

Row | SMILES | activity change, negative = inhibition
18 | C[C@]12CC[C@@H]3c4ccc(O)cc4CC[C@H]3[C@H]1CC[C@H]2O | 8.13%
19 | N#Cc1cc(NC(=O)Nc2nnc(-c3ccncc3)s2)ccc1-c1cn[nH]c1 | -8.5%
20 | C[C@H](CCC(=O)O)[C@H]1CC[C@H]2[C@@H]3[C@H](O)C[C@@H]4C[C@H](O)CC[C@]4(C)[C@@H]3CC[C@]12C | -12.8%
21 | CC[C@H](CC[C@@H](C)[C@H]1CC[C@H]2[C@@H]3CC=C4C[C@@H](O)CC[C@]4(C)[C@@H]3CC[C@]12C)C(C)C | -2.51%
22 | N[C@H]1CN(c2c(F)cc3c(=O)c(C(=O)O)cn(C4C[C@@H]4F)c3c2Cl)CC12CC2 (some centres undefined) | -12.5%
23 | CCOc1cc2c(c(F)c1OCC)C(=N)N(CC(=O)c1cc(N3CCOCC3)c(OC)c(C(C)(C)C)c1)C2 | -10.6%
24 | O=C1CSC(=O)N1C(CCc1ccncc1)COc1ccc(-c2cccc([N+](=O)[O-])c2)cc1 (centres undefined) | 20.1%
25 | CCOC(=O)[C@H](CCc1ccccc1)N[C@@H](C)C(=O)N1[C@@H](C(=O)O)C[C@H]2CCC[C@@H]21 | -16.8%
26 | CN1CCc2c(c3ccccc3n2Cc2ccc(C(=O)NO)cc2)C1 | -0.741%
27 | Nc1ccn(C2CO[C@H](CO)O2)c(=O)n1 (some centres undefined) | -3.39%
28 | C[C@H](CCC(=O)O)[C@H]1CCC2C3C[C@H](O)[C@@H]4C[C@H](O)CC[C@]4(C)C3CC[C@@]21C (some centres undefined) | 5.16%
29 | COc1cc(OC)c(NC(=O)Nc2cc(C)on2)cc1Cl | 9.6%
30 | c1coc(CNc2ncnc3nc[nH]c23)c1 | 3.86%
31 | CC(C=CC=C(C)C=CC1=C(C)CCCC1(C)C)=CC=CC=C(C)C=CC=C(C)C=CC1=C(C)CCCC1(C)C | -15.5%
32 | CN(C)CCN1C(=O)c2cccc3cc(N)cc(c23)C1=O | 4.87%
33 | Cc1ccc2nc(NCCN)c3ncc(C)n3c2c1 | 16.7%
34 | CN[C@H](CC(C)C)C(=O)N[C@H]1C(=O)N[C@@H](CC(N)=O)C(=O)N[C@@H]2C(=O)N[C@H]3C(=O)N[C@H](C(=O)N[C@H](C(=O)O)c4cc(O)cc(O)c4-c4cc3ccc4O)[C@H](O)c3ccc(c(Cl)c3)Oc3cc2cc(c3O[C@@H]2O[C@H](CO)[C@@H](O)[C@H](O)[C@@H]2O[C@H]2C[C@](C)(N)[C@H](O)[C@H](C)O2)Oc2ccc(cc2Cl)[C@H]1O | 6.23%
